Records with an inconclusive call do not appear. Some structures have more than one record in an assay (separate samples or runs), and their calls can disagree. Active and inactive are the calls of the source. The calls were made as follows, unless noted: active = hit-call score of the fitted dose curve at least 0.9, where 1 is the maximum; inactive = score below 0.9.
How the values were obtained:
[1] = ATG_Hpa5_TRANS: Attagene TRANS-FACTORIAL HepG2 Assay for human GAL4-Hpa5 Hepatocyte Transcription Factor Basal Promoter (AID 2282975; active = hit-call score of the fitted dose curve at least 0.9, where 1 is the maximum;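 also: hits are increases in reporter mRNA over DMSO baseline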); conditions: HepG2 Attagene GAL4-Hpa5 transcription reporter
Outline: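 Gain-of-signal versus DMSO is fitted for reporter mRNA quantified by RT-PCR and capillary electrophoresis after 24 h exposure. This endpoint is an internal background marker in transiently transfected HepG2 cells carrying GAL4-UAS reporter units.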

[2] = biological target: Oxysterols receptor LXR-alpha (Homo sapiens) (UniProt Q13133); assay: ATG_LXRa_TRANS: Attagene TRANS-FACTORIAL HepG2 Assay for human Liver X Receptor alpha (LXRa) (AID 2282980; active = hit-call score of the fitted dose curve at least 0.9, where 1 is the maximum); conditions: HepG2 Attagene TRANS reporter, LXRa transactivation
Outline: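 Transient HepG2 transfectants, 24 h dosing, RT-PCR/CE mRNA reporter quantitation; gain-of-signal vs DMSO.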

[3] = biological target: Hepatocyte nuclear factor 4-alpha (Homo sapiens) (UniProt P41235); assay: ATG_HNF4a_TRANS: Attagene TRANS-FACTORIAL HepG2 Assay for human Hepatocyte Nuclear Factor 4 alpha (HNF4a) (AID 2282982; active = hit-call score of the fitted dose curve at least 0.9, where 1 is the maximum); conditions: HepG2 HNF4a transactivation reporter, mRNA readout
Sequence of Hepatocyte nuclear factor 4-alpha (Homo sapiens) (P41235 whole entry, looked up): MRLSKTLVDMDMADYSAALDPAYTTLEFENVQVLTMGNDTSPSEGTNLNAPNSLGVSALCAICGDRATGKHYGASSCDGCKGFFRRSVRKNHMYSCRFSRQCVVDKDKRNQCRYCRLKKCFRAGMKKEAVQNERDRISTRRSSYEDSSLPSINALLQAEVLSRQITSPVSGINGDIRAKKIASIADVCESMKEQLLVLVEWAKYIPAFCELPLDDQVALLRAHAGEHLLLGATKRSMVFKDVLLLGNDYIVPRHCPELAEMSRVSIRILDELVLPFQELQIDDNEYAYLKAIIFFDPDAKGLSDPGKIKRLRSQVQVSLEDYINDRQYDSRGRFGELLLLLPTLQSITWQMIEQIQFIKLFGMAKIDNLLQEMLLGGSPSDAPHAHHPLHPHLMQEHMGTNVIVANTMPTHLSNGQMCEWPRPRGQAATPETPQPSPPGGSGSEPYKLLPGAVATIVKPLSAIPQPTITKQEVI
Outline: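 Multiplexed reporter assay: transfected HepG2, 24 h exposure, total RNA → oligo(dT) RT → PCR → 6-FAM extension → HpaI digest → CE fluorescence. DMSO = negative control.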

[4] = biological target: Nuclear receptor subfamily 4 group A member 2 (Homo sapiens) (UniProt P43354); assay: ATG_NURR1_TRANS: Attagene TRANS-FACTORIAL HepG2 Assay for human Nuclear Receptor Related Protein 1 (NURR1) (AID 2282985; active = hit-call score of the fitted dose curve at least 0.9, where 1 is the maximum); conditions: HepG2 Attagene TRANS reporter, mRNA readout
Outline: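 Measures transcriptional activation by an exogenous NR-Gal4 chimera in transfected HepG2 liver cells. After 24 h, reporter RNA is reverse-transcribed, amplified and resolved by capillary electrophoresis; DMSO defines baseline.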

[5] = biological target: Transcriptional activator Myb (Homo sapiens) (UniProt P10242); assay: ATG_Myb_CIS: Attagene CIS-FACTORIAL HepG2 Assay for human Myeloblastosis (Myb) Proto-Oncogene Transcription Factor (AID 2282986); conditions: HepG2 Attagene CIS-FACTORIAL Myb reporter transcription; actives raise or lower the signal
Sequence of Transcriptional activator Myb (Homo sapiens) (P10242 whole entry, looked up): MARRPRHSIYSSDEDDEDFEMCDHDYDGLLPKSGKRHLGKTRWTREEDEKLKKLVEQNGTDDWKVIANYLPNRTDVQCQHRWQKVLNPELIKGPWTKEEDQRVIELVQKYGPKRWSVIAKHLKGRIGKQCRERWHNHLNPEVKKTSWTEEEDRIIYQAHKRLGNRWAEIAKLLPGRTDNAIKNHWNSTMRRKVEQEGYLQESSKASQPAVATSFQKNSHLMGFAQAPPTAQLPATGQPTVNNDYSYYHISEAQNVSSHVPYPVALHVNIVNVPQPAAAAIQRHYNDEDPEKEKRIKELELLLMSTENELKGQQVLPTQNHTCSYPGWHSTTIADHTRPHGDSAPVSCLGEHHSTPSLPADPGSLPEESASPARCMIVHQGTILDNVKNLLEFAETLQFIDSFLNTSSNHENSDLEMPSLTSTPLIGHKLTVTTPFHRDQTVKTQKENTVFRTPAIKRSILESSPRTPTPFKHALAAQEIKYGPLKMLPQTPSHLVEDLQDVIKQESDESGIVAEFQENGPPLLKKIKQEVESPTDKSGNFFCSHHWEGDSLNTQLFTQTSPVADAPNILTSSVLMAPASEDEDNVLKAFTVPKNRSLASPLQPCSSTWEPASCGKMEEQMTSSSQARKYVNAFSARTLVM
Outline: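 Endogenous transcription factor activity at a Myb-responsive cis element is reported in human liver HepG2 cells after 24 h chemical treatment. Reporter mRNA is detected by RT-PCR and capillary electrophoresis fluorescence, with DMSO as baseline.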

[6] = biological target: Nuclear respiratory factor 1 (Homo sapiens) (UniProt Q16656); assay: ATG_NRF1_CIS: Attagene CIS-FACTORIAL HepG2 Assay for human Nuclear Respiratory Factor 1 (NRF1) Orphan Gene (AID 2282987); conditions: HepG2 NRF1 cis-element reporter, Attagene multiplex; actives raise or lower the signal
Sequence of Nuclear respiratory factor 1 (Homo sapiens) (Q16656 whole entry, looked up): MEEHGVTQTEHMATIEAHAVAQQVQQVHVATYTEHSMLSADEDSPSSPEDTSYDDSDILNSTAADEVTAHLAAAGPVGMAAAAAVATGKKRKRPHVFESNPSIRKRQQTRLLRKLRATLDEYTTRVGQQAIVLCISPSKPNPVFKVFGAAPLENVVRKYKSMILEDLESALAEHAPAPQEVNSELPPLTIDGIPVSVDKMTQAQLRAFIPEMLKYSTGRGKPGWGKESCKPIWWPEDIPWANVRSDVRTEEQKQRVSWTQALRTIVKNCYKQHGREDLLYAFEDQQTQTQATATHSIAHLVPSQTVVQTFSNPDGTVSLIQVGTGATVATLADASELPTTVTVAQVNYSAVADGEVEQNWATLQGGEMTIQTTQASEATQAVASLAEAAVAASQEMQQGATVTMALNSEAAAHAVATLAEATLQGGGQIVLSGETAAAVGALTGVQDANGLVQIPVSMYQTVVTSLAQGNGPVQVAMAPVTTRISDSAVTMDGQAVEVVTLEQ
Outline: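 Human hepatoma HepG2 cells carrying transfected promoter-regulated reporter units were incubated with test chemicals for 24 h. Reporter transcripts were measured by RT-PCR plus capillary electrophoresis, and endpoints derived by bidirectional fitting with DMSO as baseline.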

[7] = ATG_NFI_CIS: Attagene CIS-FACTORIAL HepG2 Assay for human Nuclear Factor I (NFI) (AID 2282989); conditions: HepG2 cis-regulatory reporter, NFI response element transcription; actives raise or lower the signal
Outline: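 Reporter transcripts were measured by RT-PCR with fluorescent primer extension and capillary electrophoresis 24 h post-treatment. HepG2 cells carried transiently transfected cis-regulated reporter constructs reporting endogenous factor activity; gain or loss fitted against DMSO baseline.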

[8] = biological target: Myc proto-oncogene protein (Homo sapiens) (UniProt P01106); assay: ATG_Myc_CIS: Attagene CIS-FACTORIAL HepG2 Assay for human Myelocytomatosis (Myc) Proto-Oncogene Transcription Factor (AID 2282990); conditions: HepG2, Attagene cis-reporter transcription factor activity; actives raise or lower the signal
Sequence of Myc proto-oncogene protein (Homo sapiens) (P01106 whole entry, looked up): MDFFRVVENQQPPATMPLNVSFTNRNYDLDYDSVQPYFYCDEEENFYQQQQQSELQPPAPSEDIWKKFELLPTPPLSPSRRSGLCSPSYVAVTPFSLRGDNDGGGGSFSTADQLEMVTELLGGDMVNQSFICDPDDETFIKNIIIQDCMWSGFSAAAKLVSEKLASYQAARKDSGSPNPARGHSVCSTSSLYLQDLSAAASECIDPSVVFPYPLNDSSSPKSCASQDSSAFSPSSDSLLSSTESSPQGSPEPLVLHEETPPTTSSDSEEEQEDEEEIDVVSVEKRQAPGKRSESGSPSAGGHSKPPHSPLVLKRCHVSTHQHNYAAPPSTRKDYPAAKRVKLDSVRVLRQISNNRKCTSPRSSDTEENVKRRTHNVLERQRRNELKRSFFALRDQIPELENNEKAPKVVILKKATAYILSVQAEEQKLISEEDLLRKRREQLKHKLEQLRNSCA
Outline: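 Cells of the HepG2 human liver line bear multiple cis-driven reporter transcription units. Reporter mRNA after 24 h exposure is reverse-transcribed, amplified, labelled and resolved by capillary electrophoresis, with gain- or loss-of-signal fitting relative to DMSO.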

[9] = ATG_NRF2_ARE_CIS: Attagene CIS-FACTORIAL HepG2 Assay for human Nuclear Factor Erythroid 2 Related Factor 2 (NFR2) response to Antioxidant Response Elements (ARE) (AID 2282992); conditions: HepG2 Attagene ARE/NRF2 reporter, transcription factor activity; actives raise or lower the signal;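 as to AC50: reporter mRNA level measured by RT-PCR and capillary electrophoresis fluorescence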
Outline: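 Endogenous transcription factor activity in human liver HepG2 cells is tracked via a cis-element-driven reporter within a multiplexed set. mRNA induction is read by RT-PCR and capillary electrophoresis after 24 h, with DMSO as baseline.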

[10] = BSK_3C_TissueFactor: BioMAP Diversity Plus: 3C Assay for Tissue Factor Biomarker Activity (AID 2282997); conditions: BioMAP 3C HUVEC, tissue factor biomarker readout; actives raise or lower the signal
Outline: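 Cells used were primary human umbilical vein endothelial cells. They were dosed with chemical, and after 24 h Tissue Factor was quantified by ELISA. Curves were fitted bidirectionally with DMSO as baseline.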

[11] = ATG_GAL4_TRANS: Attagene TRANS-FACTORIAL HepG2 Assay for GAL4 (Internal Marker) (AID 2282976; active = hit-call score of the fitted dose curve at least 0.9, where 1 is the maximum); conditions: HepG2 Attagene TRANS GAL4 internal marker reporter
Outline: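 Fluorescence from capillary electrophoresis of labelled RT-PCR products quantifies reporter mRNA induction after 24 h dosing of HepG2 cells carrying transfected GAL4-UAS reporter transcription units. Vehicle DMSO serves as baseline.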

[12] = biological target: Estrogen-related receptor gamma (Homo sapiens) (UniProt P62508); assay: ATG_ERRg_TRANS: Attagene TRANS-FACTORIAL HepG2 Assay for human Estrogen-Related Receptor gamma (ERRg) (AID 2282977; active = hit-call score of the fitted dose curve at least 0.9, where 1 is the maximum;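 also: hits increase reporter signal over DMSO so potencies reflect activators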); conditions: HepG2 Attagene TRANS reporter, ERRg transactivation
Sequence of Estrogen-related receptor gamma (Homo sapiens) (P62508 whole entry, looked up, the tested form may be a part): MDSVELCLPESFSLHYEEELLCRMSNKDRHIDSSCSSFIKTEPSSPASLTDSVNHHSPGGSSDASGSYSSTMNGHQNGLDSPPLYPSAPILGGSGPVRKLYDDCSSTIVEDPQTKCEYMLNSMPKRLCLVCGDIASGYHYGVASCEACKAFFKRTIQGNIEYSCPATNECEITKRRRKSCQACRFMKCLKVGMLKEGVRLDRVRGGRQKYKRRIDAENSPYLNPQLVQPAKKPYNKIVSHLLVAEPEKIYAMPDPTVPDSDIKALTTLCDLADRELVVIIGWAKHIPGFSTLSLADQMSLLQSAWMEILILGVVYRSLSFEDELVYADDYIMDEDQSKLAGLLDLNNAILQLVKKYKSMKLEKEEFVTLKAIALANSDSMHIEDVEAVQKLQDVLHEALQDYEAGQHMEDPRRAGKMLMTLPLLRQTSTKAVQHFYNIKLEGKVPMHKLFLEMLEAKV
Outline: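 Readout: fluorescent reporter-mRNA fragments resolved by capillary electrophoresis after RT-PCR and HpaI cut. Cells: transiently transfected HepG2 carrying GAL4-UAS reporters driven by exogenous NR-Gal4 chimeras, dosed 24 h. Activity fitted upward relative to DMSO baseline.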

[13] = biological target: Oxysterols receptor LXR-beta (Homo sapiens) (UniProt P55055); assay: ATG_LXRb_TRANS: Attagene TRANS-FACTORIAL HepG2 Assay for human Liver X Receptor beta (LXRb) (AID 2282981; active = hit-call score of the fitted dose curve at least 0.9, where 1 is the maximum); conditions: HepG2 Attagene TRANS GAL4-LXRb reporter, mRNA
Sequence of Oxysterols receptor LXR-beta (Homo sapiens) (P55055 whole entry, looked up, the tested form may be a part): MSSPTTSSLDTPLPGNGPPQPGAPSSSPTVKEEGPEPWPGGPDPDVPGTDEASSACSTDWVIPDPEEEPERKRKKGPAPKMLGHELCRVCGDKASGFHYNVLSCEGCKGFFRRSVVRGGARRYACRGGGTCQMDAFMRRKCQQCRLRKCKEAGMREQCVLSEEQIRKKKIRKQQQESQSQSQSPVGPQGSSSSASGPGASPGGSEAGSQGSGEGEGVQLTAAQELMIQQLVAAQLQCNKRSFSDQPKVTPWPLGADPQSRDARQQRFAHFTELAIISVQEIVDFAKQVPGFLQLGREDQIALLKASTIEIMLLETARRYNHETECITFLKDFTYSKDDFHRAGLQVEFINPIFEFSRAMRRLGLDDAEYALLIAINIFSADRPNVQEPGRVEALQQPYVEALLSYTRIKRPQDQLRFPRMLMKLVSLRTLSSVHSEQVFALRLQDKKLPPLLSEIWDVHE
Outline: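 After 24 h of chemical treatment, transfected HepG2 cells yield total RNA; reporter cDNA is PCR-amplified, FAM-labelled, HpaI-cut and run on capillary electrophoresis. Signal reflects chimeric LXRb-Gal4 activity on GAL4-UAS reporters.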

[14] = ATG_M_32_TRANS: Attagene TRANS-FACTORIAL HepG2 Assay for M32 Transcription Factor (Internal Marker) (AID 2282984; active = hit-call score of the fitted dose curve at least 0.9, where 1 is the maximum;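 also: transcript level of a background control reporter unit measured by RT-PCR and capillary electrophoresis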); conditions: HepG2 Attagene TRANS M32 internal marker reporter
Outline: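 Cell-based TRANS-format assay in HepG2: exogenous chimeric GAL4 reporter units transiently expressed, compounds applied 24 h. Reporter mRNA detected by RT-PCR plus capillary electrophoresis; this readout is an internal background marker.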

[15] = ATG_NF_kB_CIS: Attagene CIS-FACTORIAL HepG2 Assay for human Nuclear Factor Kappa B (NF-kB) (AID 2282991); conditions: HepG2 Attagene cis-factorial NF-kB reporter mRNA; actives raise or lower the signal
Outline: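 Multiplexed cis-reporter assay in transiently transfected HepG2. 24 h treatment; RNA isolated, RT-PCR, labelled fragments resolved by CE. DMSO baseline.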

[16] = biological target: Cellular tumor antigen p53 (Homo sapiens) (UniProt P04637); assay: ATG_p53_CIS: Attagene CIS-FACTORIAL HepG2 Assay for human p53 Transcription Factor (AID 2282994); conditions: HepG2 p53 cis-element reporter, Attagene mRNA; actives raise or lower the signal
Sequence of Cellular tumor antigen p53 (Homo sapiens) (P04637 whole entry, looked up, the tested form may be a part): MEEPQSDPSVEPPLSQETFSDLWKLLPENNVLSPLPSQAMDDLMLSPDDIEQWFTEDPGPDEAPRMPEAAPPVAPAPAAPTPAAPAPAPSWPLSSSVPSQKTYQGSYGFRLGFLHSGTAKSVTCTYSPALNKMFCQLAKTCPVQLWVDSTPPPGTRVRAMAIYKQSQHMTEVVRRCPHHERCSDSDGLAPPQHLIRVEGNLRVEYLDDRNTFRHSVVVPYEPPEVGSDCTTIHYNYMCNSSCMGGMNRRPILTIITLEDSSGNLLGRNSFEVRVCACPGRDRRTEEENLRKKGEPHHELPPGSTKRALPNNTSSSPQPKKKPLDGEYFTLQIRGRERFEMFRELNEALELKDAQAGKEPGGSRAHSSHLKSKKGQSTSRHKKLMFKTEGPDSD
Outline: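 Steps: transfect HepG2 with multiplexed cis reporter constructs; dose chemicals 24 h; extract RNA, reverse-transcribe, PCR-amplify reporter sequences; FAM-label, HpaI-digest, resolve fragments by CE. Activity fitted both directions relative to DMSO.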

[17] = ATG_M_06_TRANS: Attagene TRANS-FACTORIAL HepG2 Assay for M06 Transcription Factor (Internal Marker) (AID 2282983; active = hit-call score of the fitted dose curve at least 0.9, where 1 is the maximum); conditions: HepG2 Attagene TRANS M06 internal marker reporter
Outline: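 Human liver HepG2 cells bearing transiently transfected chimeric NR-GAL4 reporter units were treated with chemicals for 24 h. Total RNA was reverse-transcribed, reporter sequences amplified and labelled, then quantified by capillary electrophoresis. Activity was fitted upward relative to DMSO.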

[18] = ATG_Oct_MLP_CIS: Attagene CIS-FACTORIAL HepG2 Assay for human Octamer-Binding Transcription Factor (Oct) (AID 2282993); conditions: HepG2 Attagene cis-factorial Oct reporter, mRNA; actives raise or lower the signal
Outline: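 Readout is reporter transcript level from RT-PCR with fluorescent primer extension and capillary electrophoresis, fitted in both directions against DMSO. Transfected HepG2 reporter units report endogenous factor activity after 24 h dosing.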

[19] = biological target: Glucocorticoid receptor (Homo sapiens) (UniProt P04150); assay: ATG_GR_TRANS: Attagene TRANS-FACTORIAL HepG2 Assay for human Glucocorticoid Receptor (GR) (AID 2282978; active = hit-call score of the fitted dose curve at least 0.9, where 1 is the maximum;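 also: activators score as hits since higher reporter transcript over DMSO is fitted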); conditions: HepG2 Attagene TRANS GR reporter, mRNA transcription
Sequence of Glucocorticoid receptor (Homo sapiens) (P04150 whole entry, looked up): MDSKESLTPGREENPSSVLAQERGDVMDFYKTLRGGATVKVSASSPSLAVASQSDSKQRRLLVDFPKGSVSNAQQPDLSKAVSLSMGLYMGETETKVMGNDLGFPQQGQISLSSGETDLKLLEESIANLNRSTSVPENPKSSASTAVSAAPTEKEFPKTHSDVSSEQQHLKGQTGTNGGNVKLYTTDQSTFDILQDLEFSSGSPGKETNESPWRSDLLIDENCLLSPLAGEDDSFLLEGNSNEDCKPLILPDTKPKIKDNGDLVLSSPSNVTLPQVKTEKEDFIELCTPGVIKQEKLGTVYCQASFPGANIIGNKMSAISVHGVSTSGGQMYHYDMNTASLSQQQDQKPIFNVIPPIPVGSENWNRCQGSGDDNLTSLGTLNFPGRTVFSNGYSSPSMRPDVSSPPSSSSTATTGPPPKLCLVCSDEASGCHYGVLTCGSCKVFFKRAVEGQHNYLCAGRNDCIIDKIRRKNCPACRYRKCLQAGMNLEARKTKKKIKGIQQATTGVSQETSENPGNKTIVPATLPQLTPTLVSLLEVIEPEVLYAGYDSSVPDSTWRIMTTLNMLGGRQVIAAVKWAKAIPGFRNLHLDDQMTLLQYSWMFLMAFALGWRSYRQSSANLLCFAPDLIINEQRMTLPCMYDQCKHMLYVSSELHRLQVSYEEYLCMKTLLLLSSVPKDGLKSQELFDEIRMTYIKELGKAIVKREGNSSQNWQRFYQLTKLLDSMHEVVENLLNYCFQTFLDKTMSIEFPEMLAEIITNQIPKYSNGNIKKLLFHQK
Outline: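 Multiplexed TRANS reporter system, HepG2; 24 h exposure; RNA → oligo(dT) RT → reporter-specific PCR → 6-FAM primer extension → HpaI cut → CE fluorescence. Gain-of-signal vs DMSO.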

[20] = biological target: Bile acid receptor (Homo sapiens) (UniProt Q96RI1); assay: ATG_FXR_TRANS: Attagene TRANS-FACTORIAL HepG2 Assay for Farnesoid X Receptor (FXR) (AID 2282979; active = hit-call score of the fitted dose curve at least 0.9, where 1 is the maximum;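 also: hits raise reporter mRNA above DMSO so AC50 marks FXR activation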); conditions: HepG2 Attagene TRANS FXR-GAL4 reporter transcription
Sequence of Bile acid receptor (Homo sapiens) (Q96RI1 whole entry, looked up, the tested form may be a part): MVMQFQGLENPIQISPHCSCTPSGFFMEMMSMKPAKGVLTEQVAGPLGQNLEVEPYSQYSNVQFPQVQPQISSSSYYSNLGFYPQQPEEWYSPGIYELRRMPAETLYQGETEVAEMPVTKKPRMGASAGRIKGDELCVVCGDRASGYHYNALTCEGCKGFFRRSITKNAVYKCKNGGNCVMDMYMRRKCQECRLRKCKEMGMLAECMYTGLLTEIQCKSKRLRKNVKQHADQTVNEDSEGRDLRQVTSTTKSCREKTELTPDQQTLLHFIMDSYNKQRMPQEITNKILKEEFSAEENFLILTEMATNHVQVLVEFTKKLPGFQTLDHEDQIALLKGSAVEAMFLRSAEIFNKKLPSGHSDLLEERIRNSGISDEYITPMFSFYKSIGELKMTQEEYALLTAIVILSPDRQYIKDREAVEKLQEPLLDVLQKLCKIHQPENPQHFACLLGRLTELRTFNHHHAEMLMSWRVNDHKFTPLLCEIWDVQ
Outline: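 Chimeric FXR-GAL4 activity in transiently transfected human HepG2 liver cells is scored as induction of reporter mRNA after 24 h of dosing. Detection uses RT-PCR with fluorescent labelling and capillary electrophoresis, with DMSO serving as baseline.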

Measured: AC50

CCC(C)Nc1c([N+](=O)[O-])cc(C(C)(C)C)cc1[N+](=O)[O-] (centres undefined)
inactive: [1] | [2] | [3] | [4] | [5] | [6] | [7] | [8] | [10]
active: [9] 8.79 µM

CCOCN(C(=O)CCl)c1c(C)cccc1CC
inactive: [11] | [12] | [13] | [14] | [4] | [5] | [6] | [7] | [8] | [15] | [16] | [10]
active: [9] 1.21 µM

O=C(NC(=O)c1c(F)cccc1F)Nc1ccc(OC(F)(F)C(F)OC(F)(F)F)c(Cl)c1 (centres undefined)
inactive: [12] | [2] | [13] | [3] | [17] | [5] | [6] | [7] | [8] | [15] | [10]
active: [9] 13.8 µM | [18] 19.9 µM

N#CN
inactive: [13] | [3] | [17] | [14] | [4] | [5] | [6] | [7] | [8] | [15] | [9] | [10]

Oc1ccc(Cl)cc1Cc1ccccc1
inactive: [11] | [19] | [2] | [13] | [3] | [17] | [14] | [4] | [5] | [6] | [7] | [8] | [15] | [9] | [16]
active: [19] 33.6 µM | [4] 14.7 µM | [5] 15.2 µM | [7] 13.1 µM | [8] 6.37 µM | [15] 16.7 µM | [9] 8.4 µM [middle of 9 runs] | [10] 32.4 µM [middle of 7 runs]

CNC(=O)Oc1ccccc1OC(C)C
inactive: [19] | [13] | [4] | [5] | [6] | [7] | [8] | [15] | [9] | [18] | [16] | [10]

OCCOc1ccccc1
inactive: [12] | [19] | [2] | [13] | [14] | [4] | [5] | [6] | [7] | [8] | [9] | [16] | [10]

CC(C)OC(=O)Nc1cccc(Cl)c1
inactive: [12] | [2] | [13] | [3] | [17] | [14] | [4] | [5] | [6] | [7] | [8] | [15] | [16] | [10]
active: [9] 21 µM

CN1CSC(=S)N(C)C1
inactive: [19] | [2] | [13] | [17] | [14] | [4] | [5] | [6] | [8] | [15] | [16] | [10]
active: [7] 69.1 µM | [9] 21.7 µM | [18] 24.6 µM

O=C(Nc1ccccc1)Nc1cnns1
inactive: [12] | [19] | [20] | [2] | [13] | [3] | [14] | [4] | [6] | [8] | [15] | [16] | [10]
active: [5] 78.3 µM | [7] 80.9 µM | [9] 50 µM

COP(=O)(OC)OC=C(Cl)Cl
inactive: [13] | [3] | [17] | [14] | [4] | [5] | [6] | [7] | [8] | [15] | [10]
active: [9] 35.7 µM

COC(=O)c1ccccc1CS(=O)(=O)NC(=O)Nc1nc(OC)cc(OC)n1
inactive: [11] | [12] | [19] | [20] | [2] | [13] | [3] | [17] | [14] | [4] | [5] | [6] | [7] | [8] | [15] | [9] | [18] | [16] | [10]
active: [9] 24.2 µM

CNC(=O)/C=C(\C)OP(=O)(OC)OC
inactive: [19] | [20] | [13] | [3] | [17] | [14] | [5] | [6] | [7] | [8] | [9] | [18] | [10]

CCOC1Oc2ccc(OS(C)(=O)=O)cc2C1(C)C (centres undefined)
active: [9] 9.79 µM
inactive: [2] | [13] | [3] | [14] | [4] | [5] | [6] | [7] | [8] | [15] | [10]

Source: PubChem BioAssay (EPA / NIEHS)
